High-throughput results from PubChem.
GPR151 activ: activators of human GPR151; 650,000 tested, 1% active; PathHunter beta-arrestin GPR151 cells, luminescence; Q8TDV0; activation, % at 11.2 µM; AID 1508602; in the data active = activation above about 4.9%
TEAD-YAP inh: TEAD-YAP interaction inhibition; AID 1259422; inhibition, % at 9.12 µM; HEK-TIYL cells, TEAD-Gal4/YAP UAS-luciferase luminescence; 640,000 tested, 1.4% active; in the data active = inhibition above about 32%
FBW7 activator: human FBW7 E3 ligase activation, primary screen | Q969H0 | AlphaScreen FBW7–phospho-cyclin E peptide binding, activator screen | normalized activity (activation), % at 26.1 µM | 650,000 tested, 0.13% active | AID 1259310; in the data active = normalized activity above about 1.9%;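 also: purified mutant Fbw7 with reduced substrate affinity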
Target sequence (Q969H0 whole entry, looked up): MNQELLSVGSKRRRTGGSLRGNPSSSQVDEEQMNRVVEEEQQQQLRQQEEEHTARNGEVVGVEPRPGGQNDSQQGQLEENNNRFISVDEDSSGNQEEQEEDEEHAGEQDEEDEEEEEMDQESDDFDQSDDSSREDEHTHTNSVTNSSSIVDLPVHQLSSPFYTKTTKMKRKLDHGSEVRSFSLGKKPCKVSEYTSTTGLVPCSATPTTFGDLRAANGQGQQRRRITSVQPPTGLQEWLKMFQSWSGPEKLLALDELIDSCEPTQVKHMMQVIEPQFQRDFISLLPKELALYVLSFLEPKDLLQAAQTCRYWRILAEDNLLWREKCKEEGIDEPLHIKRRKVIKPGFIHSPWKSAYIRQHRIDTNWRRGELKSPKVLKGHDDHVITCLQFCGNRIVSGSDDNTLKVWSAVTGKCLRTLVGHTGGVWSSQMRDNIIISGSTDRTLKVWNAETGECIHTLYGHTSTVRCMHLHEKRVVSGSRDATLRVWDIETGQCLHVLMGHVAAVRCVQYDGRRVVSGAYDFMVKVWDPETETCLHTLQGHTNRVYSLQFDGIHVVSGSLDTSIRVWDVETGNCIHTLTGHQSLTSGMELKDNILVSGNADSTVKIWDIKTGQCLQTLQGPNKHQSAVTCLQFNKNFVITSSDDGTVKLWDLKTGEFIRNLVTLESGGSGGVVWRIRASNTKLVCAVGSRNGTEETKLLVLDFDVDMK
MITF primary: blocks human microphthalmia-associated transcription factor; O75030; AlphaScreen MITF homodimerization, bead proximity signal; inhibition, % at 2.6 µM; 650,000 tested, 0.91% active; in the data active = inhibition above about 50%
Of the large screens only hits and unclear results are named; the others gave an inactive call. Rows were chosen to be rich in hits. Some 3.5% of all compounds tested hit in one or more screens of this group.

COc1ccc(CCNC2CC(=O)N(c3ccc(F)cc3)C2=O)cc1 (stereo not drawn)	none
COc1ccc(NC(=S)NC2CCCC2)cc1	none
COc1ccc2occ(C(=O)COc3ccc(Br)cc3C#N)c2c1	TEAD-YAP inh 57.2
COC(=O)c1ccccc1NC(=O)CSc1nnc(NC(=O)C2CCC2)s1	none
Cc1ccc(C(Nc2ccccn2)c2ccc3cccnc3c2O)s1 (stereo not drawn)	TEAD-YAP inh 81.0
CCOC(=O)c1c(C)oc2c1cc(NS(=O)(=O)c1ccc(OC)cc1)c1ccccc12	TEAD-YAP inh 51
Cc1c(NC(=O)CNC(=O)C2CCCCC2)c(=O)n(-c2ccccc2)n1C	none
CC(=O)Nc1cccc(-c2cnc3c(NCc4ccco4)nccn23)c1	TEAD-YAP inh 47, FBW7 activator 2.3
O=C1CSC(=O)N1Cc1c(Cl)cccc1Cl	FBW7 activator 2.2
CCOC(=O)C1CCCN(CCC(=O)Nc2ccccc2)C1 (stereo not drawn)	none
COc1cccc(NC(=O)CSc2nc(NC3CCCCC3)c3ccccc3n2)c1	TEAD-YAP inh 43.6
CCC(=O)NC(c1ccc(OC)cc1)c1c(O)ccc2ccccc12 (stereo not drawn)	TEAD-YAP inh 51.8
Cc1cccc(C(=O)Nc2ncc([N+](=O)[O-])s2)c1	TEAD-YAP inh 55
CCC(/C=C1\Sc2ccccc2N1CC)=C\c1sc2ccccc2[n+]1CC	TEAD-YAP inh 82
COc1ccc(NC(=O)CCN2C(=O)c3cccc([N+](=O)[O-])c3C2=O)c(OC)c1	none
COc1ccc(C2CC(C(F)(F)F)n3nc(C(=O)N4CCN(c5ccccc5)CC4)cc3N2)cc1OC (stereo not drawn)	none
Cc1ccc(-c2cc(C(=O)Nc3ccc(Cl)c(Cl)c3)c3ccccc3n2)cc1	none
COc1ccc(C(=O)Nc2cc(Nc3ccccc3C(N)=O)ccn2)cc1	TEAD-YAP inh 37
COc1ccc(C(=O)n2c(=S)nc3ccccn32)cc1	TEAD-YAP inh 74.5
O=C(c1ccc(-n2cccc2)cc1)N1CCC(c2nnc(-c3ccco3)o2)CC1	FBW7 activator 2.2
COc1nnc(-c2ccc(C)c(S(=O)(=O)NC(C)(C)OC)c2)c2ccccc12	none
COc1cccc(CC2(CO)CCN(C(=O)Cn3cnnn3)CC2)c1	none
Cn1c(=O)c2c(ncn2Cc2ccc(C(C)(C)C)cc2)n(C)c1=O	TEAD-YAP inh 57
O=C(CCC1CCCC1)Nc1ccc2c(c1)C(=O)NCCO2	none
COc1cc([N+](=O)[O-])ccc1N/C=C/C(=O)c1ccccc1	TEAD-YAP inh 71
N#C/C(=C\c1ccco1)C(=O)Nc1ccccc1F	FBW7 activator 2.1
COc1cc(Nc2cc(Nc3nccc4ccccc34)nc(N)n2)cc(OC)c1OC	TEAD-YAP inh 77
NC(=O)c1c(NC(=O)c2cccc(Br)c2)sc2c1CCCC2	TEAD-YAP inh 47
CCN1CCc2c(sc(NC(=O)c3ccc(S(=O)(=O)N4CCCCC4C)cc3)c2C(N)=O)C1 (stereo not drawn)	none
CC(=O)Nc1ccc(C(=O)Nc2ccc(C)cn2)cc1	none
C/C(=N\N=C1/NC(=O)C(C)S1)c1ccc(C)cc1 (stereo not drawn)	TEAD-YAP inh 47
Cc1ccc(N=Cc2ccc(O)c(O)c2O)cc1F	MITF primary 69
O=C1C=C(Nc2ccc(Cl)cc2Cl)CC(c2ccco2)C1 (stereo not drawn)	TEAD-YAP inh 39
CCOc1ccc(NC(=O)C2=C(C)NC(=O)NC2c2ccccc2Cl)cc1 (stereo not drawn)	TEAD-YAP inh 33.3
COc1ccc(OC)c(C2C(C(=O)Nc3ccc(Br)cn3)=C(C)NC3=C2C(=O)CC(C)(C)C3)c1 (stereo not drawn)	none
CN(C)CCCN(CCCN(C)C)Cc1cccc(Oc2ccccc2)c1	none
O=c1c(Cl)c(Cl)cnn1-c1ccccc1	TEAD-YAP inh 93
Cc1ccc(C(=O)Nc2ccccn2)cc1C	TEAD-YAP inh 44
C=CCN1C(=O)/C(=C\c2cc(C)n(-c3ccccc3)c2C)C(C(=O)OC)=C1C	none
COc1cccc(C2C=C(c3ccc(C)cc3)Nc3ncnn32)c1 (stereo not drawn)	TEAD-YAP inh 53.7
CN(Cc1cscn1)Cc1ccc(C(=O)NCc2cccs2)c(=O)[nH]1	none
O=C(Nc1ccc(O)cc1)c1sc2ccccc2c1Cl	TEAD-YAP inh 87
CCc1ccc(NC(=O)CN(c2ccc(Br)cc2)S(C)(=O)=O)cc1	none
COc1cc([N+](=O)[O-])cc(/C=N/NC(=O)C2COc3ccccc3O2)c1O (stereo not drawn)	none
CC1CCCN(C2=NC(=O)/C(=C/c3ccc(O)cc3)S2)C1 (stereo not drawn)	TEAD-YAP inh 49
Cc1cc(NC(=O)CSc2nc3ccccc3c3nc(CCN4CCCCC4)nn23)n[nH]1	TEAD-YAP inh 58
Cc1occc1C(=O)N/N=C/c1c(O)ccc2ccccc12	TEAD-YAP inh 47
CCOC(=O)c1nn(-c2ccc(C)c(C)c2)cc1O	none
O=C(CCC(=O)c1ccc(Cl)cc1)OCc1ccc([N+](=O)[O-])cc1	none
Cc1ccc(/C=N/NC(=O)CNC(=O)c2ccccc2Br)cc1	TEAD-YAP inh 46.8
CC1CCN(C(=O)CSc2ncccc2-c2nc3ccccc3[nH]2)CC1	TEAD-YAP inh 49
Cc1nn(-c2ccccc2)c(Cl)c1/C=N/Nc1ncnc(N)c1[N+](=O)[O-]	TEAD-YAP inh 32
C/C(=N/NC(=O)c1cc(O)cc(O)c1)c1ccccc1O	none
OCc1cccc(-c2cnn3c(NCCCN4CCOCC4)ccnc23)c1	none
CN1CCN(CCOCCOc2ccc(Br)cc2Cl)CC1	none
O=C(COC(=O)c1ccccc1[N+](=O)[O-])c1ccccc1Cl	TEAD-YAP inh 33.9
Cc1cnc(NCCCN2CCCC2=O)nc1NCCN1CCOCC1	none
O=C(CSc1nc2ccccc2[nH]1)Nc1ccc(Cl)cc1O	TEAD-YAP inh 35
c1ccc(CN2CCC(Nc3nc(Nc4ccccc4)nc4c3ncn4-c3ccsc3)CC2)cc1	none
COc1ccc(Cl)cc1C(=O)NCCCN1CCN(c2ccccc2)CC1	none
O=C(O)c1ccc(N2C(=O)c3ccc(Br)cc3C2=O)cc1O	none
Cc1cc(C(=O)CSc2nnc(N)s2)c(C)n1Cc1cccs1	TEAD-YAP inh 58
CCCNC(=O)CSc1nnc2c3cc(F)ccc3n(C)c2n1	none
COc1ccc(-c2nc3c(c4c2C[C@H](c2ccccc2)OC4)CN(C(=O)N[C@@H](C)c2ccccc2)CC3)c(C)c1	none (no result: TEAD-YAP inh)
CCCNc1cc(C)nc(-c2ccc(C(=O)N3CCN(C)CC3)cc2)n1	none
O=C(Nc1ccccn1)NC1CC(=O)N(c2ccccc2)C1 (stereo not drawn)	none
